Data published in PubChem BioAssay (EPA / NIEHS).
More than one record can exist for a structure, and the calls need not agree. Calls of active or inactive are those of the source. Rule for the calls: active = hit-call score of the fitted dose curve at least 0.9, where 1 is the maximum; inactive = score below 0.9.

Legend:
[1] = read-out: Macrophage colony-stimulating factor (MCSF), CSF1 (gene 1435); experiment: BSK_hDFCGF_MCSF: BioMAP Diversity Plus: hDFCGF Assay for Macrophage colony-stimulating factor (MCSF) Biomarker Activity (AID 2283060); settings: primary human foreskin fibroblasts; actives raise or lower the signal
Outline: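 Primary human foreskin fibroblasts dosed with chemical; 24 h later, M-CSF quantified by ELISA; curves fitted in both directions vs DMSO negative control.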

[2] = BSK_hDFCGF_SRB: Viability Assessment in the BioMAP Diversity Plus: hDFCGF Assay (AID 2283061); settings: primary human foreskin fibroblasts;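 note: cells exposed to compound for 24 h before the read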
Outline: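 Readout is SRB absorbance at 560 nm, reflecting total protein in parallel cultures of human foreskin fibroblasts harvested 24 h after chemical dosing. Activity was fitted bidirectionally relative to DMSO.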

[3] = read-out: TIMP metallopeptidase inhibitor 1 (TIMP1), TIMP1 (gene 7076); experiment: BSK_hDFCGF_TIMP1: BioMAP Diversity Plus: hDFCGF Assay for TIMP metallopeptidase inhibitor 1 (TIMP1) Biomarker Activity (AID 2283062); settings: primary human foreskin fibroblasts; actives raise or lower the signal
Outline: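 Human skin fibroblasts (primary), hDFCGF system; compound exposure 24 h; TIMP-1 by ELISA; bidirectional fit vs DMSO negative control; overt cytotoxicity by SRB in parallel wells.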

[4] = read-out: Monokine induced gamma interferon (MIG), CXCL9 (gene 4283); experiment: BSK_hDFCGF_MIG: BioMAP Diversity Plus: hDFCGF Assay for Monokine induced gamma interferon (MIG) Biomarker Activity (AID 2283063); settings: primary human foreskin fibroblasts; actives raise or lower the signal
Outline: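 Chemicals were added to primary human foreskin fibroblast cultures, which were sampled 24 h later. MIG levels were then quantified by ELISA and responses fitted in both directions relative to DMSO.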

[5] = read-out: Matrix Metallopeptidase 1 (MMP1), MMP1 (gene 4312); experiment: BSK_hDFCGF_MMP1: BioMAP Diversity Plus: hDFCGF Assay for Matrix Metallopeptidase 1 (MMP1) Biomarker Activity (AID 2283064); settings: primary human foreskin fibroblasts; actives raise or lower the signal
Outline: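 Primary human foreskin fibroblasts exposed to chemicals for 24 h; MMP1 measured by ELISA. Cytotoxicity tracked by SRB staining in parallel cultures; bidirectional fit relative to DMSO.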

[6] = read-out: Vascular cell adhesion molecule 1 (VCAM1), VCAM1 (gene 7412); experiment: BSK_hDFCGF_VCAM1: BioMAP Diversity Plus: hDFCGF Assay for Vascular cell adhesion molecule 1 (VCAM1) Biomarker Activity (AID 2283065); settings: primary human foreskin fibroblasts; actives raise or lower the signal;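 for AC50: VCAM-1 protein level quantified by ELISA after 24 h chemical exposure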
Outline: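 Human foreskin fibroblast primary cells, chemical exposure 24 h; VCAM-1 by ELISA; bidirectional fit, DMSO = negative control/baseline.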

[7] = read-out: Plasminogen activator inhibitor-1 (PAI1), SERPINE1 (gene 5054); experiment: BSK_hDFCGF_PAI1: BioMAP Diversity Plus: hDFCGF Assay for Plasminogen activator inhibitor-1 (PAI1) Biomarker Activity (AID 2283066); settings: primary human foreskin fibroblasts; actives raise or lower the signal
Outline: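 PAI-1 levels, determined by ELISA, served as the endpoint in human foreskin fibroblast cultures exposed to compound for 24 h, with DMSO as baseline.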

[8] = read-out: Intercellular Adhesion Molecule 1 (ICAM1), ICAM1 (gene 3383); experiment: BSK_KF3CT_ICAM1: BioMAP Diversity Plus: KF3CT Assay for Intercellular Adhesion Molecule 1 (ICAM1) Biomarker Activity (AID 2283067); settings: primary human keratinocytes with fibroblasts; actives raise or lower the signal
Outline: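 ICAM-1 levels are measured by ELISA 24 h after dosing a primary human co-culture of keratinocytes and foreskin fibroblasts. Activity in either direction is fitted relative to DMSO vehicle.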

[9] = read-out: Interferon-gamma inducible Protein 10 (IP10), CXCL10 (gene 3627); experiment: BSK_KF3CT_IP10: BioMAP Diversity Plus: KF3CT Assay for Interferon-gamma inducible Protein 10 (IP10) Biomarker Activity (AID 2283068); settings: primary human keratinocytes with fibroblasts; actives raise or lower the signal
Outline: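 ELISA read-out of IP-10 after 24 h chemical dosing of human skin primary co-culture (keratinocytes, foreskin fibroblasts). Gain or loss of signal relative to DMSO, bidirectional curve fit.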

[10] = read-out: Interleukin-1 alpha (IL1a), IL1A (gene 3552); experiment: BSK_KF3CT_IL1a: BioMAP Diversity Plus: KF3CT Assay for Interleukin-1 alpha (IL1a) Biomarker Activity (AID 2283070); settings: primary human keratinocytes with fibroblasts; actives raise or lower the signal
Outline: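 Primary human keratinocyte plus foreskin fibroblast co-culture, dosed and measured at 24 h in 96-well plates. IL-1a level quantified by ELISA; bidirectional fit relative to DMSO.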

[11] = read-out: TIMP metallopeptidase inhibitor 2 (TIMP2), TIMP2 (gene 7077); experiment: BSK_KF3CT_TIMP2: BioMAP Diversity Plus: KF3CT Assay for TIMP metallopeptidase inhibitor 2 (TIMP2) Biomarker Activity (AID 2283071); settings: primary human keratinocytes with fibroblasts; actives raise or lower the signal
Outline: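 Keratinocyte–fibroblast co-culture, 24 h exposure; TIMP-2 ELISA, DMSO-normalised bidirectional fit. Parallel SRB (0.1%, TCA-fixed, 560 nm) total-protein staining gauges cytotoxicity.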

[12] = read-out: Transforming growth factor beta 1 (TGFb1), TGFB1 (gene 7040); experiment: BSK_KF3CT_TGFb1: BioMAP Diversity Plus: KF3CT Assay for Transforming growth factor beta 1 (TGFb1) Biomarker Activity (AID 2283072); settings: primary human keratinocytes with fibroblasts; actives raise or lower the signal
Outline: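 Signal changes in either direction, relative to DMSO, define activity here. TGF-b1 is read by ELISA from a human keratinocyte-fibroblast co-culture 24 h post-dose.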

[13] = read-out: C-C motif chemokine 2 (Homo sapiens) (UniProt P13500); experiment: BSK_KF3CT_MCP1: BioMAP Diversity Plus: KF3CT Assay for Monocyte Chemoattractant Protein 1 (MCP1/CCL2) Biomarker Activity (AID 2283073); settings: primary human keratinocytes with fibroblasts; actives raise or lower the signal
Outline: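 ELISA readout of MCP-1 after 24 h chemical dosing of a human skin primary co-culture of keratinocytes and foreskin fibroblasts. Activity was fitted in both directions against DMSO.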

[14] = read-out: Matrix Metallopeptidase 9 (MMP9), MMP9 (gene 4318); experiment: BSK_KF3CT_MMP9: BioMAP Diversity Plus: KF3CT Assay for Matrix Metallopeptidase 9 (MMP9) Biomarker Activity (AID 2283074); settings: primary human keratinocytes with fibroblasts; actives raise or lower the signal;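 for AC50: MMP9 protein level quantified by ELISA in the co-culture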
Outline: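 Human keratinocyte and foreskin fibroblast co-culture exposed to chemicals for 24 h; MMP9 biomarker measured by ELISA, bidirectional fitting relative to DMSO; cytotoxicity tracked by SRB total protein staining in parallel cultures.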

[15] = read-out: urokinase plasminogen activator (uPA), PLAU (gene 5328); experiment: BSK_KF3CT_uPA: BioMAP Diversity Plus: KF3CT Assay for urokinase plasminogen activator (uPA) Biomarker Activity (AID 2283075); settings: primary human keratinocytes with fibroblasts; actives raise or lower the signal
Outline: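 Primary human keratinocyte/foreskin fibroblast co-culture exposed to chemical; uPA measured by ELISA at 24 h. Bidirectional fit versus DMSO, with parallel SRB total-protein staining for cytotoxicity.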

[16] = read-out: CD40, CD40 (gene 958); experiment: BSK_LPS_CD40: BioMAP Diversity Plus: LPS Assay for CD40 Biomarker Activity (AID 2283076); settings: primary human HUVEC with PBMC; actives raise or lower the signal
Outline: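 Cells were dosed, incubated 24 h, then assayed for CD40 by ELISA. Gain or loss of signal was analysed relative to DMSO controls. The culture paired human umbilical vein endothelium with peripheral blood mononuclear cells.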

[17] = read-out: E-selectin (Homo sapiens) (UniProt P16581); experiment: BSK_LPS_Eselectin: BioMAP Diversity Plus: LPS Assay for Eselectin Biomarker Activity (AID 2283077); settings: primary human HUVEC with PBMC; actives raise or lower the signal
Outline: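 Primary human vascular co-culture (endothelium plus PBMC) was dosed with chemical, then E-selectin quantified by ELISA at 24 h. Endpoint values derive from bidirectional curve fitting relative to DMSO.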

[18] = read-out: Interleukin-8 (IL8), CXCL8 (gene 3576); experiment: BSK_LPS_IL8: BioMAP Diversity Plus: LPS Assay for Interleukin-8 (IL8) Biomarker Activity (AID 2283078); settings: primary human HUVEC with PBMC; actives raise or lower the signal
Outline: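 Readout is IL-8 by ELISA, taken 24 h after compounds were added to LPS-stimulated endothelial/PBMC co-cultures. Both increases and decreases relative to DMSO control were scored through bidirectional fitting.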

[19] = BSK_LPS_SRB: Viability Assessment in the BioMAP Diversity Plus: LPS Assay (AID 2283079); settings: primary human HUVEC with PBMC;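 note: total protein by sulforhodamine B absorbance as a cytotoxicity measure; measured one day after compound addition; fitted in both directions against DMSO so loss or gain of signal counts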
Outline: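 Readout is SRB absorbance at 560 nm (0.1% stain, TCA-fixed parallel cultures) as a total-protein cytotoxicity measure. Cells: primary human umbilical vein endothelium plus peripheral blood mononuclear cells, 24 h after chemical exposure; DMSO served as baseline.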

[20] = BSK_KF3CT_SRB: Viability Assessment in the BioMAP Diversity Plus: KF3CT Assay (AID 2283069); settings: primary human keratinocytes with fibroblasts;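 note: total protein by sulforhodamine B staining as a cytotoxicity measure; read 24 h after compound addition; fitted for both signal gain and loss against DMSO baseline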
Outline: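 Human keratinocyte and foreskin fibroblast co-culture exposed to chemical for 24 h. Total protein measured in parallel cultures by 0.1% sulforhodamine B staining after 10% TCA fixation, read at 560 nm; bidirectional fit relative to DMSO.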

Measured: AC50

Sequence of E-selectin (Homo sapiens) (P16581 whole entry, looked up): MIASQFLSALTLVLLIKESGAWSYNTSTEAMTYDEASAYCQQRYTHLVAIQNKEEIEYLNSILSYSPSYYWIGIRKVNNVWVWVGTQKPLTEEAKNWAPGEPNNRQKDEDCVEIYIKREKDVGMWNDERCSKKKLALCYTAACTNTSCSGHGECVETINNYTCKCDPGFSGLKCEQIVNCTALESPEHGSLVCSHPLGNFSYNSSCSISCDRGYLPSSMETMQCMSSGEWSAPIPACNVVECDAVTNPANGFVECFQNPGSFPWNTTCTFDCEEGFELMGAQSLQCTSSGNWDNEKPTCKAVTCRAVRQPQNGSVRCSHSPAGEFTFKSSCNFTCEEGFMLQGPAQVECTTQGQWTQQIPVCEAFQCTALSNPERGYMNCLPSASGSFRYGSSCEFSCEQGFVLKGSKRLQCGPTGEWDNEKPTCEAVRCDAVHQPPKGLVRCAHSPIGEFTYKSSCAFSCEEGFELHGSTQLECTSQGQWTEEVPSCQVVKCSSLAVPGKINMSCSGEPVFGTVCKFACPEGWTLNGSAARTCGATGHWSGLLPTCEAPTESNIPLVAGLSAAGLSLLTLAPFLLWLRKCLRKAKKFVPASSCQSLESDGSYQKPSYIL

CC(C)(C)C(O)/C(=C\c1ccc(Cl)cc1Cl)n1cncn1 (stereo not drawn)
active: [1] 26.5 µM | [2] 20 µM | [3] 25.7 µM | [6] 31.6 µM | [7] 9.85 µM | [8] 34.4 µM | [9] 29.7 µM | [11] 33.2 µM | [13] 34.3 µM | [14] 28.5 µM | [15] 32.2 µM | [16] 18.4 µM | [17] 21.9 µM | [18] 32.4 µM | [19] 31 µM
inactive: [4] | [5] | [10] | [12]

CCOCN(C(=O)CCl)c1c(C)cccc1CC
active: [1] 9.55 µM | [4] 22.8 µM | [5] 5.13 µM | [6] 3.54 µM | [7] 21.8 µM | [9] 23.6 µM | [14] 12.7 µM | [16] 14.8 µM | [17] 28.5 µM | [19] 22.7 µM
inactive: [2] | [3] | [8] | [10] | [11] | [12] | [13] | [15] | [18]

[2H]C1([2H])[n+]2ccccc2-c2cccc[n+]2C1([2H])[2H]
active: [5] 3.17 µM | [9] 4.43 µM | [10] 20 µM | [14] 13.3 µM | [15] 28.9 µM
not listed: [13]
inactive: all other assays above

Cc1cc(C)nc(NC(=O)NS(=O)(=O)c2ccccc2C(=O)OC2COC2)n1
inactive: all assays above

ClC1C(Cl)C(Cl)C(Cl)C(Cl)C1Cl (stereo not drawn)
inactive: [1] | [2] | [3] | [4] | [5] | [6] | [7] | [8] | [9] | [10] | [11] | [12] | [13] | [14] | [15] | [16] | [17] | [18] | [19]
active: [11] 20 µM | [12] 20 µM
